The structures appear in SMILES notation. Calls of active or inactive are those of the source. Rule for the calls: active = hit-call score of the fitted dose curve at least 0.9, where 1 is the maximum; inactive = score below 0.9.

Read-out in the first test: Thyroid Hormone Responsive (THRSP), THRSP (gene 7069)
Description: LTEA_HepaRG_THRSP: Life Technologies and Expression Analysis (LTEA) Assay for Thyroid Hormone Responsive (THRSP) using HepaRG (AID 2283536). The settings on record: mRNA level, 48 h; actives raise or lower the signal. The gist of the method:
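Differentiated human HepaRG cells were exposed in duplicate for 48 h in serum-free induction medium to eight concentrations (top 100 uM, half-log steps, 0.5% DMSO). Expression was quantified by TaqMan qRT-PCR, normalized to ACTB, GAPDH and POLR2A, with bidirectional fitting against DMSO.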
Turning to `COCCOCCO`, the molecule was classed as inactive.
Same read-out and setting: then `Nc1cc2c3c(c1)C(c1ccccc1)=N[C@@H](NC(=O)c1cccnc1)C(=O)N3CC2`, with “inactive”; and `CCNc1nc(Cl)nc(NC(C)(C)C)n1`, with “inactive”.
Still for that read-out and setting: next, `CC(Cl)(Cl)C(=O)O`: “inactive”; `Cc1cccc(N)c1`: “inactive”.
On the same count and under the same terms, next, `CC(Cc1ccc(OCC(=O)O)cc1)NCC(O)c1csc(C(F)(F)F)n1` (stereo not given): “inactive”.
Turning to `CSC(C)(C)C=NO`, the result was inactive.
Consider `Cc1ccc(N)cc1N`, for which the AC50 was 4.89 µM (active).
For `CCOS(=O)(=O)OCC`, the molecule was called inactive.
Consider `CCCCN(CCCC)SN(C)C(=O)Oc1cccc2c1OC(C)(C)C2`, for which the molecule was classed as inactive.
The same measure, in the same setting: then `CCOC(=O)c1ccccc1C(=O)OCC`, with “inactive”.
The same measure, in the same setting: then `CCCCc1ccccc1`, with “inactive”; and `c1nc[nH]n1`, with “inactive”; and `O=P(Oc1ccccc1)(Oc1ccccc1)Oc1ccccc1`, with “inactive”.
Same read-out and setting: then `ClC(Cl)c1ccccc1`, with “inactive”; and `Cc1ccc([N+](=O)[O-])cc1C`, with “inactive”; and `O=[N+]([O-])c1ccccc1`, with “inactive”.
Take `CN(C)C(=O)Cl`: the result was inactive.
The same measure, in the same setting: then `O=P1(N(CCCl)CCCl)NCCCO1` (stereo not given), with “inactive”.
Turning to `[N-]=[N+]=[N-]`, the AC50 is 50 µM (active).
Consider `Nc1ccc(Cl)cc1`, for which the molecule was called inactive.
The same measure, in the same setting: then `CCC(C)(C)c1ccc(O)cc1`, with “inactive”; and `c1cc2c3c(cccc3c1)CC2`, with “inactive”.
Still for that read-out and setting: then `O=C(O)C1C(C(=O)O)C2(Cl)C(Cl)=C(Cl)C1(Cl)C2(Cl)Cl` (stereo not given), with “inactive”; and `CCOP(=S)(OCC)SCSCC`, with “inactive”.
Consider `c1ccc2c(c1)Nc1ccccc1S2`, for which the half-maximal activity concentration (AC50) was 32.5 µM (active).
Still for that read-out and setting: next, `O=[N+]([O-])c1ccc(Cl)c(Cl)c1`: 10.8 µM (active).
For `CCCCCCCc1ccc(O)cc1`, the molecule was called inactive.
As to `CCCCN(CCCC)N=O`, the call was inactive.
On the same count and under the same terms, then `CCCN(CCC)c1c([N+](=O)[O-])cc(C(C)C)cc1[N+](=O)[O-]`, with “inactive”.

Read-out in another test: UDP glucuronosyltransferase (UGT1A1), UGT1A1 (gene 54658)
Briefly: LTEA_HepaRG_UGT1A1: Life Technologies and Expression Analysis (LTEA) Assay for UDP glucuronosyltransferase (UGT1A1) using HepaRG (AID 2283538). The settings on record: mRNA level, 48 h; actives raise or lower the signal. The gist of the method:
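Human liver HepaRG cultures receive test chemical for 48 h, up to 100 uM in 0.5% DMSO, with phenobarbital induction controls. UGT1A1 mRNA is measured by qRT-PCR and normalized to ACTB, GAPDH and POLR2A.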
With `COCCOCCO`, the AC50 was 1.57 µM (active).
In the case of `Nc1cc2c3c(c1)C(c1ccccc1)=N[C@@H](NC(=O)c1cccnc1)C(=O)N3CC2`, the molecule was called inactive.
`CCNc1nc(Cl)nc(NC(C)(C)C)n1`: the AC50 is 6.03 µM (active).
As to `CC(Cl)(Cl)C(=O)O`, the outcome was inactive.
Turning to `Cc1cccc(N)c1`, the result was inactive.
The same measure, in the same setting: then `CC(Cc1ccc(OCC(=O)O)cc1)NCC(O)c1csc(C(F)(F)F)n1` (stereo not given), with “inactive”; and `CSC(C)(C)C=NO`, with “inactive”.
As to `Cc1ccc(N)cc1N`, the AC50 is 15 µM (active).
As to `CCOS(=O)(=O)OCC`, the outcome was inactive.
In the case of `CCCCN(CCCC)SN(C)C(=O)Oc1cccc2c1OC(C)(C)C2`, the AC50 is 10 µM (active).
Take `CCOC(=O)c1ccccc1C(=O)OCC`: the call was inactive.
Consider `CCCCc1ccccc1`, for which the result was inactive.
The same measure, in the same setting: then `c1nc[nH]n1`, with “inactive”.
In the case of `O=P(Oc1ccccc1)(Oc1ccccc1)Oc1ccccc1`, the AC50 was 3.1 µM (active).
Regarding `ClC(Cl)c1ccccc1`, the result was inactive.
As for `Cc1ccc([N+](=O)[O-])cc1C`, the call was inactive.
Same read-out and setting: next, `O=[N+]([O-])c1ccccc1`: “inactive”.
As to `CN(C)C(=O)Cl`, the molecule was called inactive.
On the same count and under the same terms, next, `O=P1(N(CCCl)CCCl)NCCCO1` (stereo not given): “inactive”.
With `[N-]=[N+]=[N-]`, the AC50 is 80.7 µM (active).
Turning to `Nc1ccc(Cl)cc1`, the AC50 was 36.5 µM (active).
Regarding `CCC(C)(C)c1ccc(O)cc1`, the call was inactive.
As to `c1cc2c3c(cccc3c1)CC2`, the molecule was classed as inactive.
The same measure, in the same setting: then `O=C(O)C1C(C(=O)O)C2(Cl)C(Cl)=C(Cl)C1(Cl)C2(Cl)Cl` (stereo not given), with “inactive”.
On to `CCOP(=S)(OCC)SCSCC`, for which the molecule was classed as inactive.
As to `c1ccc2c(c1)Nc1ccccc1S2`, the AC50 is 50 µM (active).
Consider `O=[N+]([O-])c1ccc(Cl)c(Cl)c1`, for which the AC50 was 13.5 µM (active).
As for `CCCCCCCc1ccc(O)cc1`, the result was inactive.
With `CCCCN(CCCC)N=O`, the outcome was inactive.
On to `CCCN(CCC)c1c([N+](=O)[O-])cc(C(C)C)cc1[N+](=O)[O-]`, for which the concentration at half-maximal activity (AC50) was 1.85 µM (active).

Read-out in the next test: X-box binding protein 1 (XBP1), XBP1 (gene 7494)
Description: LTEA_HepaRG_XBP1: Life Technologies and Expression Analysis (LTEA) Assay for X-box binding protein 1 (XBP1) using HepaRG (AID 2283540). The conditions noted are these: mRNA level, 48 h; actives raise or lower the signal. The gist of the method:
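Eight concentrations (half-log, highest 100 uM, 0.5% DMSO) tested in duplicate on HepaRG cells over 48 h in serum-free induction medium; qRT-PCR of XBP1 normalised to ACTB, GAPDH, POLR2A.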
In the case of `COCCOCCO`, the molecule was called inactive.
On the same count and under the same terms, next, `Nc1cc2c3c(c1)C(c1ccccc1)=N[C@@H](NC(=O)c1cccnc1)C(=O)N3CC2`: “inactive”; `CCNc1nc(Cl)nc(NC(C)(C)C)n1`: “inactive”; `CC(Cl)(Cl)C(=O)O`: “inactive”.
Still for that read-out and setting: then `Cc1cccc(N)c1`, with “inactive”.
`CC(Cc1ccc(OCC(=O)O)cc1)NCC(O)c1csc(C(F)(F)F)n1` (stereo not given): the molecule was called inactive.
On the same count and under the same terms, next, `CSC(C)(C)C=NO`: “inactive”.
With `Cc1ccc(N)cc1N`, the result was inactive.
Still for that read-out and setting: next, `CCOS(=O)(=O)OCC`: “inactive”; `CCCCN(CCCC)SN(C)C(=O)Oc1cccc2c1OC(C)(C)C2`: “inactive”; `CCOC(=O)c1ccccc1C(=O)OCC`: “inactive”.
In the case of `CCCCc1ccccc1`, the result was inactive.
On the same count and under the same terms, next, `c1nc[nH]n1`: “inactive”.
Take `O=P(Oc1ccccc1)(Oc1ccccc1)Oc1ccccc1`: the outcome was inactive.
Same read-out and setting: then `ClC(Cl)c1ccccc1`, with “inactive”.
Same read-out and setting: next, `Cc1ccc([N+](=O)[O-])cc1C`: “inactive”.
In the case of `O=[N+]([O-])c1ccccc1`, the result was inactive.
Same read-out and setting: next, `CN(C)C(=O)Cl`: “inactive”.
Same read-out and setting: next, `O=P1(N(CCCl)CCCl)NCCCO1` (stereo not given): “inactive”.
The same measure, in the same setting: next, `[N-]=[N+]=[N-]`: “inactive”; `Nc1ccc(Cl)cc1`: “inactive”; `CCC(C)(C)c1ccc(O)cc1`: “inactive”.
`c1cc2c3c(cccc3c1)CC2`: the outcome was inactive.
Same read-out and setting: then `O=C(O)C1C(C(=O)O)C2(Cl)C(Cl)=C(Cl)C1(Cl)C2(Cl)Cl` (stereo not given), with “inactive”.
Same read-out and setting: then `CCOP(=S)(OCC)SCSCC`, with “inactive”; and `c1ccc2c(c1)Nc1ccccc1S2`, with “inactive”.
For the molecule `O=[N+]([O-])c1ccc(Cl)c(Cl)c1`, the call was inactive.
Same read-out and setting: next, `CCCCCCCc1ccc(O)cc1`: “inactive”; `CCCCN(CCCC)N=O`: “inactive”.
With `CCCN(CCC)c1c([N+](=O)[O-])cc(C(C)C)cc1[N+](=O)[O-]`, the result was inactive.

As usually defined, the AC50 is the midpoint of the concentration-response curve, whichever way the signal moves.

The values above are taken from PubChem BioAssay (EPA / NIEHS).
